According to PubChem BioAssay:
The source made the active and inactive calls.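 The calls were made as follows, unless noted: active = compounds killing one labelled cell type while sparing the other, by normalised counts and ratio limits, not self-fluorescent; inactive = the rest.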

Key:
[1] = differential killing of epithelial or mesenchymal cells, primary screen, imaging, PC-3E GFP, TEM4-18 mCherry, co-culture (AID 1345086); details: imaging cell counts, at 1 µM; for red/green cell ratio (normalised): actives lie on both sides;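 as to all read-outs here: cells exposed to compound for 72 h before imaging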;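 as to red/green cell ratio (normalised): normalised mesenchymal count divided by normalised epithelial count so high means epithelial killing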
[2] = test system: Neuropilin-2 / VEGF-C interaction (human); assay: inhibitors of NRP2–VEGF-C binding, biochemical, microplate binding format, z-score (AID 743281; call rule not given here); details: microplate NRP2/VEGF-C binding assay; stronger effect = lower value
[3] = modulation of C. elegans fzo-1 (AID 1259413; call rule not given here;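 also: fzo-1 mutant C. elegans worms in liquid wells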); details: C. elegans fzo-1 modulator screen, mean read-out; stronger effect = higher value
[4] = liver-stage malaria parasite growth inhibition, primary screen, cell-based, HepG2, luciferase luminescence, HepG2 viability (AID 624349; in the data active = parasite load remaining mostly below about 12%, no sharp cut-off; inactive = mostly above about 10%;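 also: 100% = mean of DMSO negative control wells on the same plate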); details: P. berghei liver stage in HepG2, luciferase luminescence, concentration not given here; parasite load remaining: stronger effect = lower value; viability: measured here: HepG2 viability without parasites
[5] = Cy5 fluorescence interference with SSB-bound oligo, artefact control for HCV NS3 helicase inhibitor project, biochemical, NIH Clinical Collection, E. coli SSB (AID 743268; call rule not given here)
[6] = test system: Hepatitis C virus NS3 helicase; assay: HCV NS3 helicase inhibitors, primary screen, biochemical, fluorescence polarization, NIH Clinical Collection (AID 743270; call rule not given here); details: NS3 helicase binding to Cy5-dT15 DNA, stronger effect = higher value, concentration not given here
[7] = biological target: Single-stranded DNA-binding protein (Escherichia coli (strain K12)) (UniProt P0AGE0); assay: E. coli SSB displacement from DNA, counter-screen for HCV NS3 helicase inhibitor project, biochemical, fluorescence polarization, NIH Clinical Collection (AID 743271; in the data active = inhibition above about 28%); details: stronger effect = higher value, concentration not given here
[8] = fluorescence interference in NS3h assay format, artefact control for HCV NS3 helicase inhibitor project, biochemical, NIH Clinical Collection (AID 743272; call rule not given here;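 also: HCV NS3 helicase with a Cy5 labelled single stranded DNA probe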); details: fluorescence interference counterscreen, stronger effect = lower value
[9] = counts scaled to control wells, 1 = unselective
[10] = measured here: epithelial PC-3E GFP cell survival
[11] = measured here: mesenchymal TEM4-18 mCherry cell survival

COc1cc(O)c2c(=O)oc3cc(O)cc(C)c3c2c1
red/green cell ratio (normalised) [1, 9]: 0.9 (inactive) | normalised cell number [1, 10]: 1.19 | normalised cell number [1, 11]: 1.07

C/C=C(\C)C(=O)O[C@H]1C[C@@H](OC(C)=O)[C@@]2(C(=O)OC)CO[C@@H]3C2[C@]12CO[C@](O)(C(=O)OC)[C@H]2[C@](C)(C12O[C@@]1(C)[C@H]1C[C@H]2OC2OC=C[C@@]21O)[C@@H]3O (stereo not given in full)
red/green cell ratio (normalised) [1, 9]: 1.21 (inactive) | normalised cell number [1, 10]: 0.89 | normalised cell number [1, 11]: 1.08

Cc1cc(O)cc2oc(=O)c3c(O)cc(O)cc3c12
red/green cell ratio (normalised) [1, 9]: 0.89 (inactive) | normalised cell number [1, 10]: 0.99 | normalised cell number [1, 11]: 0.88

C[C@@H]1CC[C@H]2[C@@H](C)C(=O)O[C@@H]3O[C@]4(C)CC[C@@H]1[C@]32OO4
red/green cell ratio (normalised) [1, 9]: 1.06 (inactive) | normalised cell number [1, 10]: 0.97 | normalised cell number [1, 11]: 1.03

C=Cc1cc(OC)c2c(c1)c(=O)oc1c2cc(OC)c2c(O)ccc([C@@H]3O[C@@H](C)[C@H](OC(C)=O)[C@H](N(C)C)[C@H]3O)c21
red/green cell ratio (normalised) [1, 9]: 0.75 (inactive) | normalised cell number [1, 10]: 0.41 | normalised cell number [1, 11]: 0.31

CC12C/C(=C/O)C(=O)C[C@@H]1CC[C@@H]1[C@@H]2CCC2(C)[C@H]1CC[C@]2(C)O (stereo not given in full)
outcome [2]: inactive | mean signal [3]: 230 (inactive)

CC12CCC(=O)C=C1CC[C@@H]1[C@@H]2CCC2(C)[C@H]1CC[C@]2(C)O (stereo not given in full)
outcome [2]: inactive | mean signal [3]: 283 (inactive)

Fc1ccc(N2CCNCC2)c(F)c1
red/green cell ratio (normalised) [1]: 1.03 (inactive) | normalised cell number [1, 10]: 1.01 | normalised cell number [1, 11]: 1.04

N#Cc1cc(I)c(O)c(I)c1
red/green cell ratio (normalised) [1, 9]: 1.04 (inactive) | normalised cell number [1, 10]: 1.08 | normalised cell number [1, 11]: 1.12

Oc1ccc2c3c1O[C@H]1c4[nH]c5ccccc5c4CC4(O)C(C2)N(CC2CC2)CC[C@]314 (stereo not given in full)
outcome [2]: inactive | mean signal [3]: 234 (inactive)

COc1cc2c(c3oc4cccc(O)c4c(=O)c13)[C@@H]1C=CO[C@@H]1O2
red/green cell ratio (normalised) [1]: 0.95 (inactive) | normalised cell number [1, 10]: 1.04 | normalised cell number [1, 11]: 0.98

C[C@@H]1CC[C@@]2(NC1)OC1CC3C4CC=C5C[C@@H](O)CC[C@]5(C)C4CC[C@]3(C)C1[C@@H]2C (stereo not given in full)
red/green cell ratio (normalised) [1, 9]: 1.02 (inactive) | normalised cell number [1, 10]: 1.11 | normalised cell number [1, 11]: 1.13

Oc1ccc2c3c1OC1C(O)CC[C@@]4(O)[C@@H](C2)N(CC2CCC2)CC[C@]314 (stereo not given in full)
parasite load remaining [4]: 133% (inactive) | viability [4]: 141% | fluorescence ratio [5]: 0.97 (inactive) | inhibition [6]: -1.98% (inactive) | inhibition [7]: 9.14% (inactive) | fluorescence ratio [8]: 0.88 (inactive) | z-score [2]: -0.335 (inactive) | mean signal [3]: 241 (inactive)

C[C@]12CCC3C(CC[C@@H]4CC(=O)CC[C@]34C)C1CCC2=O (stereo not given in full)
red/green cell ratio (normalised) [1]: 1.04 (inactive) | normalised cell number [1, 10]: 0.88 | normalised cell number [1, 11]: 0.91

CN1CC[C@@]2(C)c3cc(O)ccc3N(C)[C@@H]12
red/green cell ratio (normalised) [1, 9]: 1.19 (inactive) | normalised cell number [1, 10]: 0.88 | normalised cell number [1, 11]: 1.05

COc1cc(O)c(C(=O)O)c(-c2cc(O)c(O)cc2C)c1
red/green cell ratio (normalised) [1, 9]: 1.12 (inactive) | normalised cell number [1, 10]: 0.82 | normalised cell number [1, 11]: 0.92
